This passage reports growth results from PubChem BioAssay (NCI).

What all share (experiment): NCI-60 one-dose screen, 48 h (100 = growth as untreated, 0 = no growth, -100 = all killed)
One assay has as its system HOP-92 NSCLC. Particulars: 10 µM unless noted.
The next assay deals with NCI-H522 lung. Particulars: 10 µM unless noted.
For the next assay, the system named is MALME-3M melanoma. Particulars: 10 µM unless noted.
The next assay relates to RXF 393 renal. Particulars: 10 µM unless noted.
In a further assay the test system is M14 melanoma. Particulars: 10 µM unless noted.
The next assay relates to U251 CNS. Particulars: 10 µM unless noted.
In another assay the test system is EKVX NSCLC. Particulars: 10 µM unless noted.
The next assay relates to TK-10 renal. Particulars: 10 µM unless noted.
For another assay, the system named is CCRF-CEM leukemia. Particulars: 10 µM unless noted.
The subject of another assay is RPMI-8226 leukemia. Particulars: 10 µM unless noted.
The next assay relates to BT-549 breast. Particulars: 10 µM.
For another assay, the system named is SW-620 colon. Particulars: 10 µM unless noted.
The next assay relates to HCT-116 colon. Particulars: 10 µM unless noted.
A further assay has as its system LOX IMVI melanoma. Particulars: 10 µM unless noted.
The test system of another assay is CAKI-1 renal. Particulars: 10 µM unless noted.
A further assay relates to MOLT-4 leukemia. Particulars: 10 µM.
A further assay has as its system SR leukemia. Particulars: 10 µM.
The next assay relates to SK-OV-3 ovarian. Particulars: 10 µM unless noted.
The next assay concerns COLO 205 colon. Particulars: 10 µM.

The panel holds about 83,000 compounds, 20% with a hit somewhere; the sample as a whole holds those more often.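 Percent growth is the endpoint: 0 to 100 indicates growth inhibition (40 means 60% inhibition), 0 means no net growth, and negative values indicate cell death.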 Unmarked numbers belong to inactive results. Active and inactive are the calls of the source. The calls were made as follows: active = growth percent below 10; inactive = the rest.

Regarding `C[C@@H]1CC[C@@H]2[C@@H]1[C@H](OC(=O)/C=C/C1CCCCC1)[C@]1(C3CCCCC3)C[C@@H](OC(=O)CO)[C@@]2(C)O1`, the growth in the assay with HOP-92 NSCLC was 41.6%; with NCI-H522 lung, 46.9%; in the assay on MALME-3M melanoma it was 78.8%; in the assay with RXF 393 renal it was 13.3%; with M14 melanoma, 65.2%; in the assay with U251 CNS it was 60.2%. Further, the growth in the assay on EKVX NSCLC was 78.1%; with TK-10 renal, 81.7%; in the assay on CCRF-CEM leukemia, 41.1%; with RPMI-8226 leukemia, 25.3%; in the assay with BT-549 breast, 0.314% (active); in the assay on SW-620 colon, 66.4%. In the assay on HCT-116 colon, the growth is 39.6%.
On to `[Cl][Hg][n]1cnc2c(Cl)c(Cl)c(Cl)cc21`, for which the growth in the assay on HOP-92 NSCLC was 116%; in the assay on NCI-H522 lung, 50.2%; in the assay with MALME-3M melanoma, 97.6%; in the assay with RXF 393 renal, 140%; in the assay on M14 melanoma, 94.5%; in the assay with U251 CNS, 78.2%. Moreover, the growth was 79.6% with LOX IMVI melanoma; 81.7% in the assay with EKVX NSCLC; 108% in the assay with TK-10 renal; 103% in the assay on CAKI-1 renal; 102% with CCRF-CEM leukemia; 107% with MOLT-4 leukemia. The growth is 80.1% with SR leukemia; 98.9% in the assay on RPMI-8226 leukemia; 113% with SK-OV-3 ovarian; 112% in the assay on BT-549 breast; 114% in the assay on SW-620 colon; 103% in the assay with HCT-116 colon.
Regarding `COc1cc(C2(C#N)CCN(C)CC2)cc(OC)c1OC`, the growth in the assay on HOP-92 NSCLC was 100%; with COLO 205 colon, 107%; with MALME-3M melanoma, 113%; in the assay with RXF 393 renal, 114%; with M14 melanoma, 90.9%; with U251 CNS it was 101%. Besides, the growth is 93.8% with LOX IMVI melanoma; 112% in the assay with EKVX NSCLC; 108% with TK-10 renal; 79.1% in the assay on CAKI-1 renal; 116% in the assay with CCRF-CEM leukemia; 83.3% in the assay on MOLT-4 leukemia. In addition, the growth was 91.2% in the assay on SR leukemia, 106% in the assay on RPMI-8226 leukemia, 101% in the assay on BT-549 breast and 91.8% in the assay on HCT-116 colon.
Take `Nc1cccc2c1Oc1ccccc1O2`: the growth is 80.3% in the assay with HOP-92 NSCLC; 134% with COLO 205 colon; 97.3% in the assay on MALME-3M melanoma; 145% with RXF 393 renal; 108% in the assay with M14 melanoma; 93.1% with LOX IMVI melanoma. For the same molecule, the growth with TK-10 renal was 115%; with CAKI-1 renal it was 88%; with CCRF-CEM leukemia, 87.7%; in the assay on MOLT-4 leukemia it was 103%; in the assay on SR leukemia, 102%; with RPMI-8226 leukemia it was 95.9%. Moreover, the growth in the assay on SK-OV-3 ovarian was 184%; with BT-549 breast it was 104%; in the assay on SW-620 colon it was 107%; with HCT-116 colon, 93.3%.
As to `CCOc1cc(/C=N\Nc2nnc(C)n2N)c(C)cc1N(CCCl)CCCl`, the growth was -17.4% (active) in the assay with HOP-92 NSCLC; 15% in the assay with NCI-H522 lung; 29.7% in the assay on RXF 393 renal; 14.4% in the assay on U251 CNS; 1.98% (active) in the assay with LOX IMVI melanoma; 31% with TK-10 renal. Also, the growth is 11.8% with CAKI-1 renal; 4.43% (active) in the assay on CCRF-CEM leukemia; -9.42% (active) with MOLT-4 leukemia; -12.6% (active) in the assay on SR leukemia; -37.9% (active) in the assay with RPMI-8226 leukemia; 40.1% in the assay on SK-OV-3 ovarian. Besides, the growth in the assay on BT-549 breast is 17%; in the assay with HCT-116 colon it was 12%.
In the case of `COc1cccc2c1C(=O)c1c(O)c3c(c(O)c1C2=O)CC(O)(/C(C)=N/NC(=O)CCC(=O)N/N=C(\C)C1(O)Cc2c(O)c4c(c(O)c2C(OC2CC(N)C(O)C(C)O2)C1)C(=O)c1c(OC)cccc1C4=O)CC3OC1CC(N)C(O)C(C)O1` (configuration not stated), the growth was -40.3% [5 µM] (active) with HOP-92 NSCLC; -47% [5 µM] (active) with NCI-H522 lung; -99.1% [5 µM] (active) with MALME-3M melanoma; -56.7% [5 µM] (active) with RXF 393 renal; -55.7% [5 µM] (active) in the assay on M14 melanoma; -27% [5 µM] (active) in the assay with U251 CNS. The growth with LOX IMVI melanoma was -35.3% [5 µM] (active); in the assay with TK-10 renal, -43.1% [5 µM] (active); in the assay on CCRF-CEM leukemia, -25.2% [5 µM] (active); in the assay with RPMI-8226 leukemia it was -38% [5 µM] (active); in the assay on SK-OV-3 ovarian, -31.4% [5 µM] (active); in the assay with SW-620 colon, -23.5% [5 µM] (active). The growth with HCT-116 colon is -31.5% [5 µM] (active).
For `O=C(C(=O)N1CCCC1)c1cn(CCCCCn2cc(C(=O)C(=O)N3CCCC3)c3ccccc32)c2ccccc12`, the growth in the assay with HOP-92 NSCLC was 37.2%; with NCI-H522 lung, 89.5%; in the assay on COLO 205 colon it was 110%; with MALME-3M melanoma, 109%; in the assay on RXF 393 renal, 108%; in the assay with M14 melanoma, 95.9%. For the same molecule, the growth was 88% in the assay with U251 CNS; 75.5% with EKVX NSCLC; 112% in the assay with TK-10 renal; 73.9% in the assay on CAKI-1 renal; -26.6% (active) in the assay with CCRF-CEM leukemia; 67.7% with SR leukemia. For the same molecule, the growth in the assay on RPMI-8226 leukemia is 66.2%; in the assay on SK-OV-3 ovarian it was 103%; with BT-549 breast, 90%; with HCT-116 colon, 94.1%.
Take `OC1(c2ccccc2F)c2ccccc2C2=NCCN21` (configuration not stated): the growth with HOP-92 NSCLC was 78.9%; in the assay with COLO 205 colon, 101%; in the assay on MALME-3M melanoma, 97.2%; in the assay on RXF 393 renal, -10.4% (active); with M14 melanoma, 107%; in the assay with U251 CNS it was 104%. The growth in the assay with LOX IMVI melanoma was 96.9%; in the assay on EKVX NSCLC it was 97.8%; with TK-10 renal it was 90.4%; in the assay on CAKI-1 renal, 64.4%; in the assay with CCRF-CEM leukemia, 93%; in the assay with MOLT-4 leukemia it was 97.7%. Moreover, the growth in the assay on SR leukemia is 90.9%; in the assay with RPMI-8226 leukemia it was 107%; with SK-OV-3 ovarian it was 105%; in the assay on BT-549 breast, 110%; with SW-620 colon, 96.8%; in the assay with HCT-116 colon, 93.3%.
For `O=C(O)c1[nH]c(=O)[nH]c(=O)c1F`, the growth in the assay on HOP-92 NSCLC was 106%; in the assay on NCI-H522 lung, 88.9%; in the assay with MALME-3M melanoma, 113%; with RXF 393 renal, 103%; in the assay on M14 melanoma it was 86.6%; with U251 CNS, 87.2%. Moreover, the growth was 84.6% in the assay with LOX IMVI melanoma; 121% in the assay on EKVX NSCLC; 78.6% in the assay on TK-10 renal; 66.8% in the assay on CAKI-1 renal; 78.4% in the assay on CCRF-CEM leukemia; 49.7% in the assay on MOLT-4 leukemia. For the same molecule, the growth in the assay on SR leukemia is 91.7%; in the assay with RPMI-8226 leukemia, 73.7%; in the assay with SK-OV-3 ovarian it was 112%; in the assay with BT-549 breast, 111%; in the assay with SW-620 colon, 72.7%; with HCT-116 colon, 79.3%.
